Here are results for 23 molecules from the supplement of paper PMC6992640.

Holding throughout (assay): cell viability of combination (% of vehicle); higher = less cytotoxic
Holding throughout (details): 1 µM; 72 h; partner dose: 10 nM

For experiment [1], the system named is HCI01 (cells of a triple-negative basal-like breast cancer xenograft). Here is the method: (§1)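 PDX cells were treated for 72 h with each drug at 1 µM plus carfilzomib (10 nM; 100 nM for WHIM2). Luciferase viability is expressed as percent of vehicle.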
Experiment [2] deals with UCD52 (cells of a triple-negative basal-like breast cancer xenograft). The protocol: as §1
Another experiment concerns WHIM30 (cells of a triple-negative basal-like breast cancer xenograft). Here is the method: as §1
In experiment [3] the test system is HCI01. The protocol: (§2)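 PDX cells were treated for 72 h with each drug at 1 µM plus afatinib (10 nM; 1 µM for WHIM30). Luciferase viability is expressed as percent of vehicle.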
This is another data set of the same source.

For experiment [4], the system named is UCD52. Here is the method:
as §2
The source holds these as a separate data set.

In another experiment the test system is WHIM2 (cells of a triple-negative basal-like breast cancer xenograft). Here is the method:
as §2

Each structure is given as a SMILES string.

Take `CC(C)CC(NC(=O)C(CCc1ccccc1)NC(=O)CN1CCOCC1)C(=O)NC(Cc1ccccc1)C(=O)NC(CC(C)C)C(=O)C1(C)CO1` (stereo not drawn) [Carfilzomib (PR-171)] + CC(C)C[C@H](NC(=O)[C@H](CCc1ccccc1)NC(=O)CN1CCOCC1)C(=O)N[C@@H](Cc1ccccc1)C(=O)N[C@@H](CC(C)C)C(=O)[C@@]1(C)CO1 [Carfilzomib]: the results for the “cell viability of combination” value in the experiment on HCI01 [1], in the experiment on UCD52 [2] and with WHIM30 were 31, 14.2 and 9.47, respectively.
`CC(C)Nc1cc(-c2c[nH]c(C(=O)NC(CO)c3cccc(Cl)c3)c2)c(Cl)cn1` (stereo not drawn) + CC(C)C[C@H](NC(=O)[C@H](CCc1ccccc1)NC(=O)CN1CCOCC1)C(=O)N[C@@H](Cc1ccccc1)C(=O)N[C@@H](CC(C)C)C(=O)[C@@]1(C)CO1 [Carfilzomib]: the results for the “cell viability of combination” value in the experiment with HCI01 [1], in the experiment on UCD52 [2] and with WHIM30 were 94, 48.9 and 21.7, respectively.
With `N.N.O=C([O-])C1(C(=O)[O-])CCC1.[Pt+2]` [Carboplatin] + CN(C)C/C=C/C(=O)Nc1cc2c(Nc3ccc(F)c(Cl)c3)ncnc2cc1O[C@H]1CCOC1 [Afatinib], the “cell viability of combination” value in the experiment on HCI01 [3] was determined as 60.1; with UCD52 [4], 68.6; in the experiment on WHIM2 it was 53.1.
For the molecule `COc1ccc(C[C@H](N)C(=O)N[C@@H]2[C@H](O)[C@H](n3cnc4c(N(C)C)ncnc43)O[C@@H]2CO)cc1.Cl.Cl` [Puromycin dihydrochloride] + CN(C)C/C=C/C(=O)Nc1cc2c(Nc3ccc(F)c(Cl)c3)ncnc2cc1O[C@H]1CCOC1 [Afatinib], the “cell viability of combination” value in the experiment with HCI01 [3] turned out to be 69.5; with UCD52 [4], 18.2; in the experiment on WHIM2 it was 82.6.
In the case of `COc1cc2nccc(Oc3ccc(NC(=O)NC4CC4)c(Cl)c3)c2cc1C(N)=O` [Lenvatinib (E7080)] + CC(C)C[C@H](NC(=O)[C@H](CCc1ccccc1)NC(=O)CN1CCOCC1)C(=O)N[C@@H](Cc1ccccc1)C(=O)N[C@@H](CC(C)C)C(=O)[C@@]1(C)CO1 [Carfilzomib], the “cell viability of combination” value in the experiment on HCI01 [1] was found to be 97.9; in the experiment with UCD52 [2] it was 38.2; in the experiment with WHIM30, 21.9.
Take `C=C1C(=CC=C2CCCC3(C)C2CCC3C(C)CCCC(C)(C)O)CC(O)CC1O` (stereo not drawn) [Calcitriol] + CC(C)C[C@H](NC(=O)[C@H](CCc1ccccc1)NC(=O)CN1CCOCC1)C(=O)N[C@@H](Cc1ccccc1)C(=O)N[C@@H](CC(C)C)C(=O)[C@@]1(C)CO1 [Carfilzomib]: the “cell viability of combination” value in the experiment on HCI01 [1] amounted to 53.8; in the experiment with UCD52 [2], 38.4; with WHIM30, 19.1.
For `CN(C)c1ccc(C(=C2C=CC(=[N+](C)C)C=C2)c2ccc(N(C)C)cc2)cc1.[Cl-]` [Crystal Violet] + CC(C)C[C@H](NC(=O)[C@H](CCc1ccccc1)NC(=O)CN1CCOCC1)C(=O)N[C@@H](Cc1ccccc1)C(=O)N[C@@H](CC(C)C)C(=O)[C@@]1(C)CO1 [Carfilzomib], in that order: 68, 32.3 and 6.
In the case of `CC[C@@]1(O)C(=O)OCc2c1cc1n(c2=O)Cc2cc3c(CN(C)C)c(O)ccc3nc2-1.Cl` [Topotecan HCl] + CC(C)C[C@H](NC(=O)[C@H](CCc1ccccc1)NC(=O)CN1CCOCC1)C(=O)N[C@@H](Cc1ccccc1)C(=O)N[C@@H](CC(C)C)C(=O)[C@@]1(C)CO1 [Carfilzomib], the “cell viability of combination” value in the experiment on HCI01 [1] is 55.9; in the experiment with UCD52 [2] it was 54.7; in the experiment on WHIM30 it was 7.58.
Turning to `CNC1CCC(c2ccc(Cl)c(Cl)c2)c2ccccc21.Cl` (stereo not drawn) [Sertraline HCl] + CN(C)C/C=C/C(=O)Nc1cc2c(Nc3ccc(F)c(Cl)c3)ncnc2cc1O[C@H]1CCOC1 [Afatinib], the figures for the “cell viability of combination” value with HCI01 [3], with UCD52 [4] and with WHIM2 were 53.4, 56.4 and 49.2, respectively.
For the molecule `O=C(O)CO.[NH2-].[NH2-].[Pt+2]` [Nedaplatin] + CC(C)C[C@H](NC(=O)[C@H](CCc1ccccc1)NC(=O)CN1CCOCC1)C(=O)N[C@@H](Cc1ccccc1)C(=O)N[C@@H](CC(C)C)C(=O)[C@@]1(C)CO1 [Carfilzomib], the results for the “cell viability of combination” value in the experiment on HCI01 [1], with UCD52 [2] and in the experiment with WHIM30 were 71.6, 68.8 and 16.4, respectively.
Turning to `Cc1cc(Nc2ncc(Cl)c(Nc3ccccc3S(=O)(=O)C(C)C)n2)c(OC(C)C)cc1C1CCNCC1` + CC(C)C[C@H](NC(=O)[C@H](CCc1ccccc1)NC(=O)CN1CCOCC1)C(=O)N[C@@H](Cc1ccccc1)C(=O)N[C@@H](CC(C)C)C(=O)[C@@]1(C)CO1 [Carfilzomib], the “cell viability of combination” value was 81.5 in the experiment on HCI01 [1], 31.4 with UCD52 [2] and 7.66 in the experiment with WHIM30.
For `CC(Oc1cc(-c2cnn(C3CCNCC3)c2)cnc1N)c1c(Cl)ccc(F)c1Cl` [(R)-Crizotinib] + CC(C)C[C@H](NC(=O)[C@H](CCc1ccccc1)NC(=O)CN1CCOCC1)C(=O)N[C@@H](Cc1ccccc1)C(=O)N[C@@H](CC(C)C)C(=O)[C@@]1(C)CO1 [Carfilzomib], the figures for the “cell viability of combination” value in the experiment with HCI01 [1], in the experiment on UCD52 [2] and with WHIM30 were 146, 49.1 and 27.4, respectively.
As for `CCCCCOc1ccc(-c2ccc(-c3ccc(C(=O)N[C@H]4C[C@@H](O)[C@@H](O)NC(=O)[C@@H]5[C@@H](O)[C@@H](C)CN5C(=O)[C@H]([C@@H](C)O)NC(=O)[C@H]([C@H](O)[C@@H](O)c5ccc(O)cc5)NC(=O)[C@@H]5C[C@@H](O)CN5C(=O)[C@H]([C@@H](C)O)NC4=O)cc3)cc2)cc1` [Anidulafungin] + CC(C)C[C@H](NC(=O)[C@H](CCc1ccccc1)NC(=O)CN1CCOCC1)C(=O)N[C@@H](Cc1ccccc1)C(=O)N[C@@H](CC(C)C)C(=O)[C@@]1(C)CO1 [Carfilzomib], the figures for the “cell viability of combination” value in the experiment with HCI01 [1], in the experiment with UCD52 [2] and with WHIM30 were 73.7, 60 and 16.7, respectively.
As for `CO[C@@]12[C@H](COC(N)=O)C3=C(C(=O)C(C)=C(N)C3=O)N1C[C@@H]1N[C@@H]12` [Mitomycin C] + CC(C)C[C@H](NC(=O)[C@H](CCc1ccccc1)NC(=O)CN1CCOCC1)C(=O)N[C@@H](Cc1ccccc1)C(=O)N[C@@H](CC(C)C)C(=O)[C@@]1(C)CO1 [Carfilzomib], the results for the “cell viability of combination” value with HCI01 [1], with UCD52 [2] and in the experiment with WHIM30 were 51.1, 64 and 23.5, respectively.
For `O=C(NN=Cc1ccc([N+](=O)[O-])o1)c1ccc(O)cc1` [Nifuroxazide] + CC(C)C[C@H](NC(=O)[C@H](CCc1ccccc1)NC(=O)CN1CCOCC1)C(=O)N[C@@H](Cc1ccccc1)C(=O)N[C@@H](CC(C)C)C(=O)[C@@]1(C)CO1 [Carfilzomib], in that order: 72.2, 57.6 and 12.5.
Consider `COc1cc2c(Nc3ccc(Br)cc3F)ncnc2cc1OCC1CCN(C)CC1` [Vandetanib (ZD6474)] + CC(C)C[C@H](NC(=O)[C@H](CCc1ccccc1)NC(=O)CN1CCOCC1)C(=O)N[C@@H](Cc1ccccc1)C(=O)N[C@@H](CC(C)C)C(=O)[C@@]1(C)CO1 [Carfilzomib], for which the “cell viability of combination” value in the experiment on HCI01 [1] was determined as 64.1; with UCD52 [2], 39.4; in the experiment with WHIM30, 15.1.
As for `CC1(COc2ccc3c(c2)ncn3-c2ccc3cccc(N4CCC(N)CC4)c3n2)COC1` + CN(C)C/C=C/C(=O)Nc1cc2c(Nc3ccc(F)c(Cl)c3)ncnc2cc1O[C@H]1CCOC1 [Afatinib], the “cell viability of combination” value in the experiment with HCI01 [3] stood at 56.3; in the experiment on UCD52 [4], 108.
As to `CC(C)(C)c1ccc(C(=O)CCCN2CCC(OC(c3ccccc3)c3ccccc3)CC2)cc1` [Ebastine] + CC(C)C[C@H](NC(=O)[C@H](CCc1ccccc1)NC(=O)CN1CCOCC1)C(=O)N[C@@H](Cc1ccccc1)C(=O)N[C@@H](CC(C)C)C(=O)[C@@]1(C)CO1 [Carfilzomib], the entries for the “cell viability of combination” value with HCI01 [1], with UCD52 [2] and with WHIM30 were 74, 59.8 and 15.8, respectively.
`CCc1cnn2c(NCc3ccc[n+]([O-])c3)cc(N3CCCCC3CCO)nc12` (stereo not drawn) + CN(C)C/C=C/C(=O)Nc1cc2c(Nc3ccc(F)c(Cl)c3)ncnc2cc1O[C@H]1CCOC1 [Afatinib]: the entries for the “cell viability of combination” value with HCI01 [3], with UCD52 [4] and in the experiment on WHIM2 were 25.6, 21.4 and 16.4, respectively.
For the molecule `CC1(C)Cc2c(-c3ccccc3)c(-c3ccc(Cl)cc3)c(CC(=O)O)n2C1` [Licofelone] + CC(C)C[C@H](NC(=O)[C@H](CCc1ccccc1)NC(=O)CN1CCOCC1)C(=O)N[C@@H](Cc1ccccc1)C(=O)N[C@@H](CC(C)C)C(=O)[C@@]1(C)CO1 [Carfilzomib], the “cell viability of combination” value in the experiment on HCI01 [1] was 83.7; in the experiment on UCD52 [2], 64.7; in the experiment with WHIM30, 18.6.
With `CC(C)C(=O)OCC(=O)[C@@]12O[C@H](C3CCCCC3)O[C@@H]1C[C@H]1[C@@H]3CCC4=CC(=O)C=C[C@]4(C)[C@H]3[C@@H](O)C[C@@]12C` [Ciclesonide] + CC(C)C[C@H](NC(=O)[C@H](CCc1ccccc1)NC(=O)CN1CCOCC1)C(=O)N[C@@H](Cc1ccccc1)C(=O)N[C@@H](CC(C)C)C(=O)[C@@]1(C)CO1 [Carfilzomib], the “cell viability of combination” value stood at 108 in the experiment on HCI01 [1], 88.6 in the experiment on UCD52 [2] and 31.2 in the experiment on WHIM30.
In the case of `CCCCCCCCc1ccc(CCC(N)(CO)CO)cc1.Cl` [Fingolimod (FTY720)] + CC(C)C[C@H](NC(=O)[C@H](CCc1ccccc1)NC(=O)CN1CCOCC1)C(=O)N[C@@H](Cc1ccccc1)C(=O)N[C@@H](CC(C)C)C(=O)[C@@]1(C)CO1 [Carfilzomib], the “cell viability of combination” value with HCI01 [1] is 77.3; in the experiment with UCD52 [2], 61.5; with WHIM30, 16.7.
Consider `CNCCCC12CCC(c3ccccc31)c1ccccc12.Cl` [Maprotiline HCl] + CN(C)C/C=C/C(=O)Nc1cc2c(Nc3ccc(F)c(Cl)c3)ncnc2cc1O[C@H]1CCOC1 [Afatinib], for which the “cell viability of combination” value was determined as 55.1 in the experiment on HCI01 [3], 61.4 in the experiment with UCD52 [4] and 46 in the experiment with WHIM2.
